Data as given in PubChem BioAssay (EPA / NIEHS).
Values joined by “and” are separate entries in the source; they are usually repeats but may differ in a detail not shown here. Identical values can stand only once. Active and inactive are the calls of the source. Rule for the calls: active = hit-call score of the fitted dose curve at least 0.9, where 1 is the maximum; inactive = score below 0.9.

Test: BSK_4H_SRB: Viability Assessment in the BioMAP Diversity Plus: 4H Assay (AID 2283027);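 for AC50: curves fitted both ways versus DMSO so AC50 may be loss or gain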
Details: primary human endothelial cells (HUVEC)
Description: BSK_4H is a cell-based, multiplexed-readout assay that uses umbilical vein endothelium, a human vascular primary cell, with measurements taken at 24 hours after chemical dosing in a 96-well plate.BSK_4H_SRB is an assay component measured in the BSK_4H assay. It measures […] related to cell death using Sulforhodamine staining technology.Data from the assay component BSK_4H_SRB was analyzed into 1 assay endpoint. This assay endpoint, BSK_4H_SRB, was analyzed with bidirectional fitting relative to DMSO as the negative control and baseline of activity. Using a type of viability reporter, gain or loss-of-signal activity can be used to understand changes in the signaling. Furthermore, this assay endpoint can be referred to as a primary readout, because this assay has produced multiple assay endpoints where this one serves a signaling function. To generalize the intended target to other relatable targets, this assay endpoint is annotated to the cell morphology intended target family, where the subfamily is cell conformation.
The levels of cell surface (or secreted, indicated by the prefix "s") biomarker endpoints were measured by ELISA. Overt cytotoxicity to cells in confluent adherent cultures (all systems other than the BT system) was assessed by measuring total protein levels using sulforhodamine B (SRB) staining in parallel cultures at the time of biomarker measurements, indicated as SRB endpoints. For proliferation assays for adherent cell types, individual cell types are cultured at sub-confluence and relative cell numbers quantified by SRB staining at time points optimized for each system (48 h: 3C and CASM3C systems; 72 h: BT and HDF3CGF systems; 96 h: SAg system). SRB was performed by staining cells with 0.1% SRB after fixation with 10% TCA and reading wells at 560 nm.Viability and proliferation of PBMC (T cells) was quantified by Alamar Blue reduction for the SAg and BT systems. For PBMC viability (referred to as PBMC Cytotoxicity within the assay endpoint names), cells were plated (75,000/well in a 96-well plate) and then chemical samples added for 1 h before addition of activators, SEB and TSST-1 (20 ng/mL final concentration each). Cells were incubated for 90 h. Then, Alamar Blue (20 uL/well) (Invitrogen, Cat DAL1100) was added for 6 h, and the plates were read with a fluorescence microplate reader at 546/580 nm (excitation/emission). For PBMC proliferation, cells were plated and activated as above but incubated for only 16 h prior to addition of Alamar Blue. Plates were read after 6 h.
With CN(C)Cc1cc(C(C)(C)C)c(O)c(C(C)(C)C)c1 the outcome was “inactive”.
With CCCCCCCCCC/C=C/C1CC(=O)OC1=O (configuration not stated) the outcome was “inactive”.
With CC(C)CC(=O)CC(C)CC(C)C (configuration not stated) the AC50 was 33.7 µM (active).
With Sc1nc2ccccc2s1 the outcome was “inactive”.
With CC[N+](CC)(CC(=O)Nc1c(C)cccc1C)Cc1ccccc1 (tested in a mixture with another compound) the outcome was “inactive”.
In the case of O=[N+]([O-])c1cc(S(=O)(=O)Nc2ccccc2)ccc1Nc1ccccc1, the AC50 is reported as 30.5 µM (active) and 31 µM (active).
In the case of COc1ccc(C(=O)c2ccccc2O)c(O)c1, the outcome is reported as “inactive”.
In the case of CCCCC(CC)COC(=O)C=Cc1ccc(OC)cc1 (configuration not stated), the AC50 is reported as 39 µM (active) and 36.8 µM (active).
For Cc1c(C(N)=O)cc([N+](=O)[O-])cc1[N+](=O)[O-], the outcome was “inactive”.
For C1CN(CCOCCN2CCOCC2)CCO1, the outcome was “inactive”.
With CCC[Si](OC(C)=O)(OC(C)=O)OC(C)=O the outcome was “inactive”.
In the case of COc1ccccc1Oc1c(NS(=O)(=O)c2ccc(C(C)(C)C)cc2)nc(-c2ncccn2)nc1OCCO, the outcome is reported as “inactive”.
In the case of CCCCCCC(O)CCCCCCCCCCC(=O)OC (configuration not stated), the outcome is reported as “inactive”.
In the case of CCCCCCCCCCCCCCCCCC[N+](C)(C)C, the AC50 is reported as 1.34 µM (active).
For CCC(C)=NO, the outcome was “inactive”.
With Cc1cc(-n2nc3ccc(Cl)cc3n2)c(O)c(C(C)(C)C)c1 the outcome was “inactive”.
In the case of CN(C)c1ccc(C(c2ccccc2)c2ccc(N(C)C)cc2)cc1, the AC50 is reported as 4.33 µM (active).
With COC(=O)/C=C\C(=O)OC the outcome was “inactive”.
For COc1cc(CNC(=O)CCCC/C=C/C(C)C)ccc1O, the outcome was “inactive”.
With CCCCCCCCCCC1CO1 (configuration not stated) the AC50 was 30 µM (active).
In the case of CC[N+](CC)(CC(=O)Nc1c(C)cccc1C)Cc1ccccc1, the outcome is reported as “inactive”.
With CN(C)CCC(c1ccc(Cl)cc1)c1ccccn1 (configuration not stated) the outcome was “inactive”.
In the case of O=C(C(=O)c1ccccc1)c1ccccc1, the outcome is reported as “inactive”.
For CC(C)C1OCCN1CCOC(=O)NCCCCCCNC(=O)OCCN1CCOC1C(C)C (configuration not stated), the outcome was “inactive”.
With OC(C(F)(F)F)(C(F)(F)F)C(O)(C(F)(F)F)C(F)(F)F the AC50 was 27.5 µM (active) and 26 µM (active).
With Cc1cccnc1 the outcome was “inactive”.
In the case of Oc1cccc2ccccc12, the outcome is reported as “inactive”.
